In PubChem BioAssay one finds composite z-score and z-score data, which are given here for five molecules.

Assay [1] in a line: anti-His antibody binders, primary screen, artefact control for SMM control protein annotation, biochemical, small-molecule microarray, 635 nm fluorescence (AID 1128).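 Also: score merges feature fluorescence with signal-to-noise for each printed compound spot.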 The note with it: anti-His Alexa647 antibody binding, higher = more signal.
For assay [2], the system named is Human papillomavirus type 1a E7 protein (residues 1-88). Briefly: HPV1a E7 small-molecule binders, primary screen, biochemical, small-molecule microarray, residues 1-88, 635 nm (AID 1129). As to conditions: small-molecule microarray binding, fluorescence 635 nm; higher = more signal.
Assay [3] has as its target Focal adhesion kinase 1 (Homo sapiens) (UniProt Q05397). Briefly: small-molecule microarray binders of FAK, primary screen, biochemical, 635/667 nm fluorescence, BSA, DTT (AID 1130).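 Also: composite of spot emission at 667 nm and signal to noise over triplicate slides.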 The note with it: PTK2 binding, 635 nm fluorescence, higher = more signal.
For assay [4], the system named is Fibrinogen (Alexa647-labelled). Briefly: fibrinogen binders on compound microarrays, profiling panel, artefact control for SMM control-protein annotation, biochemical, small-molecule microarray, 635/667 nm fluorescence (AID 1131).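 Also: z-score merges 667 nm fluorescence with per-spot signal-to-noise over triplicate slides.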 As to conditions: fibrinogen-A647 binding fluorescence, higher = more signal.
Assay [5] addresses Follistatin (Homo sapiens) (UniProt P19883). Briefly: follistatin binders on small-molecule microarrays, primary screen, biochemical, small-molecule microarray, 635/667 nm fluorescence (AID 1132). As to conditions: FST binding, 635 nm fluorescence, higher = more signal.
The target in assay [6] is Fibroblast growth factor 2 (Homo sapiens) (UniProt P09038). Briefly: FGF2 binders on small-molecule microarrays, primary screen, biochemical, small-molecule microarray, 635/667 nm fluorescence (AID 1133). As to conditions: small-molecule microarray binding, FGF2, fluorescence 635/667; higher = more signal.
The nature of assay [7]: mitochondrial membrane potential change in A549 cells, profiling panel, cell-based, JC-1 fluorescence, basal, 24 h, 100 nL (AID 1138).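 Also: A549 lung adenocarcinoma cells under basal conditions with no added stimulus; test concentration not given here.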 The note with it: higher = more signal.
For another assay, the system named is Lefty1. Briefly: Lefty1 binders on small-molecule microarrays, primary screen, biochemical, small-molecule microarray, 635/667 nm fluorescence (AID 1139). As to conditions: small-molecule microarray binding, fluorescence 635/667; higher = more signal.
The subject of assay [8] is wheat germ agglutinin (Triticum aestivum), Alexa647-labelled. The assay can be described thus: wheat germ agglutinin binders on compound microarrays, profiling panel, artefact control for SMM control-protein annotation, biochemical, small-molecule microarray, 635/667 nm fluorescence (AID 1140).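 Also: score merges 667 nm feature emission with signal to noise over triplicate slides.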 The note with it: WGA-A647 binding, 635 nm fluorescence, higher = more signal.

The target of assay [9] is Luciferin 4-monooxygenase (Photinus pyralis) (UniProt P08659). The assay can be described thus: firefly luciferase enzyme inhibitors, primary screen, biochemical, luminescence, purified enzyme, 2006 set (AID 1141).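 Also: cell-free assay with purified firefly luciferase at 100 ng per well in PBS; test concentration not given here.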 As to conditions: SteadyGlo luminescence, 30 min, higher = more signal, called active from +8 up or from −8 down.
Assay [10] concerns Wnt5a (protein binding on small-molecule microarray). Briefly: Wnt5a binders on small-molecule microarray, primary screen, biophysical, 635/667 nm fluorescence (AID 1142).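 Also: fluorescence read at 667 nm with signal to noise per printed feature.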 As to conditions: 635 nm fluorescence, higher = more signal.
Assay [11] in a line: cell viability in Huh7 cells, primary screen, cytotoxicity control for HCV replication inhibitor project, CellTiter-Glo luminescence, basal, 48 h (AID 1143).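 Also: Huh7 hepatoma cells carrying a hepatitis C replication reporter with no stimulus; test concentration not given here.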 As to conditions: Huh7 HCV replicon, higher = more signal, called active from +8 up or from −8 down. Background: Cellular ATP, detected with luciferase, serves as a proxy for viable cell number.
The nature of assay [12]: P. aeruginosa biofilm formation inhibitors, primary screen, PAO1 strain, BacTiter-Glo luminescence, LB-PBS (AID 1144). The note with it: 12 h, higher = more signal.
A short description of assay [13]: CREB reporter modulators without forskolin, primary screen, cell-based, PC12, CRE-LacZ reporter, unstimulated (AID 1145). As to conditions: no forskolin, luminescence, 4.5 h, higher = more signal, called active from +8 up or from −8 down.
Assay [14] can be described thus: CREB reporter modulators under forskolin, primary screen, cell-based, PC12, CRE-LacZ reporter, forskolin-stimulated (AID 1146).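 Also: PC12 cells with 6xCRE LacZ reporter stimulated by forskolin 10 µM; beta-galactosidase reporter signal reflecting CREB driven transcription.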 As to conditions: luminescence, 4.5 h, higher = more signal, called active from +8 up or from −8 down.
In assay [15] the target is Streptavidin (Streptomyces avidinii) (UniProt P22629). Briefly: streptavidin binders on small-molecule microarray, primary screen, artefact control for SMM compound annotation, biophysical, 635/667 nm fluorescence (AID 1147).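 Also: signal reflects streptavidin binding to arrayed compounds as a control protein.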 As to conditions: streptavidin binding, higher = more signal.
The nature of assay [16]: small-molecule binders of probe aInhba, primary screen, biochemical, small-molecule microarray, 635/667 nm fluorescence (AID 1148).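 Also: score merges 667nm spot fluorescence with signal-to-noise for antibody binding to printed compounds.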 As to conditions: higher = more signal.
Assay [17] deals with Torsin-1A (Homo sapiens) (UniProt O14656). The assay can be described thus: torsin A binders from cell lysate, primary screen, small-molecule microarray, wild-type, 635/667 nm (AID 1149). The note with it: COS7 hTOR1A-WT lysate, 635 nm fluorescence, higher = more signal.
For assay [18] the target is unchanged. The assay can be described thus: small-molecule binders of mutant TOR1A in lysate, primary screen, cell lysate, small-molecule microarray, COS7 lysate, 635/667 nm fluorescence (AID 1150).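 Also: score pools 667 nm emission and signal to noise measuring lysate protein binding.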 As to conditions: COS7 hTOR1A mutant lysate, 635 nm fluorescence, higher = more signal.
Assay [19] has as its system Sonic hedgehog protein (Shh). The assay can be described thus: small-molecule binders of Shh protein, primary screen, biochemical, small-molecule microarray, 635/667 nm fluorescence (AID 1151).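 Also: Shh protein binding to compounds spotted on small-molecule microarray slides; score combines spot fluorescence intensity with signal-to-noise across triplicate slides.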 The note with it: small-molecule microarray binding, 635 nm fluorescence; higher = more signal.

Molecules are shown by their SMILES. The source made the active and inactive calls. Unless noted, no rule for the calls is given here.

Chain of Streptavidin (Streptomyces avidinii) (P22629 whole entry, looked up): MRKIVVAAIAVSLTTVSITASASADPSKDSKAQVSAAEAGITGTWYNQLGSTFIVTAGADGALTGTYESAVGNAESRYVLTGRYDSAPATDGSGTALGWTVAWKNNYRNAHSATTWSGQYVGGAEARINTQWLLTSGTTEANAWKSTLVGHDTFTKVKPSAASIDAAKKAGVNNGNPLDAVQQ
Chain of Fibroblast growth factor 2 (Homo sapiens) (P09038 whole entry, looked up): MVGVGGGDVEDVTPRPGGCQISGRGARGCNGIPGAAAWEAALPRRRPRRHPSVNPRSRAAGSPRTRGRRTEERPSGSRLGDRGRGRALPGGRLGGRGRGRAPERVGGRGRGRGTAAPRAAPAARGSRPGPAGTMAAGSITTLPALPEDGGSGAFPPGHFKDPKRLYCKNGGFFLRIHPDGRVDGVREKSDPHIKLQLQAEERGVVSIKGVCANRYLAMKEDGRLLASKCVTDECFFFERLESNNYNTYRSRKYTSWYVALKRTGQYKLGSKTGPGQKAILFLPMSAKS
Chain of Follistatin (Homo sapiens) (P19883 whole entry, looked up): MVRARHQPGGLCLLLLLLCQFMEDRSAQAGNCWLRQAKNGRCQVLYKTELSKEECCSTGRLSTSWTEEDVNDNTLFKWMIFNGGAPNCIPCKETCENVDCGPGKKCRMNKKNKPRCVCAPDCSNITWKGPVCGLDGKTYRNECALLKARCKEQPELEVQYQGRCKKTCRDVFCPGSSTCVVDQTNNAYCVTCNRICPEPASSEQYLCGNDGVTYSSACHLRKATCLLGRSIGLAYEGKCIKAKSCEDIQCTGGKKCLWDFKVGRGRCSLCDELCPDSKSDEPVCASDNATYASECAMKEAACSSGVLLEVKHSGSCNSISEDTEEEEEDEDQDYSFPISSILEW
Chain of Focal adhesion kinase 1 (Homo sapiens) (Q05397 whole entry, looked up): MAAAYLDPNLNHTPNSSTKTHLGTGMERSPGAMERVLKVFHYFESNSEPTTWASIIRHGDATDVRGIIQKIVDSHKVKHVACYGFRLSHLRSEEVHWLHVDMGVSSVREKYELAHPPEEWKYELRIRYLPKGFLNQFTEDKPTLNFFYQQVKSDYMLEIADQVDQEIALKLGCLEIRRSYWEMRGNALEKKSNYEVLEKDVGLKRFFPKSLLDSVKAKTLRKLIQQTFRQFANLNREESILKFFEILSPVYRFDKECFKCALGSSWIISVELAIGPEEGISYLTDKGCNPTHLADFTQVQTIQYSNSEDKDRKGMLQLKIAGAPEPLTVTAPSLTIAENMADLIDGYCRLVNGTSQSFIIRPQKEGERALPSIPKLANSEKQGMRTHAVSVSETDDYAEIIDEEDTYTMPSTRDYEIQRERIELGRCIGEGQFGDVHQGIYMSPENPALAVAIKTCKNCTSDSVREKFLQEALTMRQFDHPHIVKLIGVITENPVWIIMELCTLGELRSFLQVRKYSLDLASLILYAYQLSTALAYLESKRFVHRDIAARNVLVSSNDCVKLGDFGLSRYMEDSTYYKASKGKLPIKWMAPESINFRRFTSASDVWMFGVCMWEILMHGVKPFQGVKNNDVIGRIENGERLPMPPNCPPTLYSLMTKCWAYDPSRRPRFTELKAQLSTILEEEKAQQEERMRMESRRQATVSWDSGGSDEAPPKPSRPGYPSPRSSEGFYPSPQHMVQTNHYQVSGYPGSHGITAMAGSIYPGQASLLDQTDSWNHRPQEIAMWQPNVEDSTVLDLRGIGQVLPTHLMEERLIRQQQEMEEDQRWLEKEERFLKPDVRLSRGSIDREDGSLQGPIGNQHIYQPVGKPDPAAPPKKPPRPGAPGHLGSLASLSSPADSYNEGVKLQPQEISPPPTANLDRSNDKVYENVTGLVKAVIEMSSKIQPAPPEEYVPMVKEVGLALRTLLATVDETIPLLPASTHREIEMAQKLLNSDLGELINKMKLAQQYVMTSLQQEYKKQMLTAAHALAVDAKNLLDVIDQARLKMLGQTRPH
Chain of Luciferin 4-monooxygenase (Photinus pyralis) (P08659 whole entry, looked up): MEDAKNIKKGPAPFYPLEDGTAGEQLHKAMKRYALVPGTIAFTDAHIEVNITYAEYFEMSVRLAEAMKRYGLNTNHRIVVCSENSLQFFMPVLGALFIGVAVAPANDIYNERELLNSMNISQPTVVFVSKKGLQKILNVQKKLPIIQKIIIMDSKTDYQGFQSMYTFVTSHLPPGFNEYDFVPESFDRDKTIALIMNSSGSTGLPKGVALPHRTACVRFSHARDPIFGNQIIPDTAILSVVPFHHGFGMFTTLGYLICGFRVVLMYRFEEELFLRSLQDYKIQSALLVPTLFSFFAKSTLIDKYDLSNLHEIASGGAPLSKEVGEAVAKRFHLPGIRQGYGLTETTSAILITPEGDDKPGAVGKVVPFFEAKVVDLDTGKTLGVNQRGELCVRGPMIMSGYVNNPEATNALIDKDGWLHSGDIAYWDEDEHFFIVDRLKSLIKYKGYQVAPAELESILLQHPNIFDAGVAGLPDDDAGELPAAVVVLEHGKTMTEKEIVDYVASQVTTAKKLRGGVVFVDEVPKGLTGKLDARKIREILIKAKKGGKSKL
Chain of Torsin-1A (Homo sapiens) (O14656 whole entry, looked up): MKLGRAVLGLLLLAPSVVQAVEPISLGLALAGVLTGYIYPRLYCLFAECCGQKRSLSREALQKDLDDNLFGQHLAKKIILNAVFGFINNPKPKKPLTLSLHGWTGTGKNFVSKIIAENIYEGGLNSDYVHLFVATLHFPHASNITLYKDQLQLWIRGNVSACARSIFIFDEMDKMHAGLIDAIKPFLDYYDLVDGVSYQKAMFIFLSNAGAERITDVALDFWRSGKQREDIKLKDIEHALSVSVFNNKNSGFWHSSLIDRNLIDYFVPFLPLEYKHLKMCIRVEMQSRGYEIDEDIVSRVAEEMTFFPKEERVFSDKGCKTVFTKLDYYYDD

As for `C#CCNCc1ccccc1`, the composite z-score in [1] is 0.3; in assay [2], 0.736; in assay [3], -0.101; in assay [4] it was -0.395; in [5] it was 0.065; in assay [6], 0.166. Also, the composite z-score was 0.0644 in the assay on Lefty1; -0.219 in assay [8]; -0.0766 in assay [10]; 0.202 in assay [15]; -0.134 in assay [16]; 0.335 in the assay with Torsin-1A (Homo sapiens) [17]. Further, the composite z-score (with Torsin-1A (Homo sapiens) [18]; in [19]) was 0.442 throughout. Besides, the z-score was 0.588 in assay [7]; -0.352 (inactive) in [9]; -0.0359 (inactive) in assay [11]; 1.16 (inactive) in assay [12]; -0.882 (inactive) in assay [13]; 0.531 (inactive) in [14].

Take `CCCC[C@H]1C[C@@H]1[C@@H]1N(P(=O)(c2ccccc2)c2ccccc2)C[C@@](O)(c2ccccc2)CC12CC2`: the composite z-score in assay [1] came out at 0.127; in assay [2], 0.973; in assay [3], 0.663; in assay [4], 0.955; in assay [5], 0.208; in assay [6], 0.0514. The composite z-score with Lefty1 is -1.06; in assay [8], 0.727; in assay [10], -0.0443; in assay [15], 1.15; in [16] it was 0.108; in the assay with Torsin-1A (Homo sapiens) [17], -0.318. Further, the composite z-score with Torsin-1A (Homo sapiens) [18] was 0.409; in assay [19], -1.02. Also, the z-score was -1.57 in assay [7]; 2.35 (inactive) in assay [9]; -3.13 (inactive) in assay [11]; 0.922 (inactive) in assay [12]; -0.185 (inactive) in assay [13]; 1.18 (inactive) in assay [14].

Regarding `O=C1NC(=O)C2C1C=CC(C(O)C1CC=CCC1)N2Nc1ccccn1` (stereo not given), the composite z-score in [1] was 1.33; in assay [2], -0.264; in assay [3] it was -0.599; in assay [4] it was -0.0881; in assay [5], 0.585; in assay [6], 0.582. Further, the composite z-score with Lefty1 was 0.616; in [8], 0.763; in assay [10] it was 0.524; in assay [15] it was 0.0992; in assay [16], -0.0645; in the assay with Torsin-1A (Homo sapiens) [17], 0.153. Also, the figures for the composite z-score (with Torsin-1A (Homo sapiens) [18]; in assay [19]) were -0.0899 and 0.682, respectively. The z-score in assay [7] was 0.692; in assay [9] it was -1.13 (inactive); in assay [11] it was 0.607 (inactive); in assay [12], -0.893 (inactive); in assay [13], -0.329 (inactive); in assay [14], 0.383 (inactive).

In the case of `[N-]=[N+]=Nc1ccccc1C[C@]1(C(=O)NCc2ccccc2)N=C(c2ccc(OCCCO)cc2)O[C@H]1c1ccccc1N=[N+]=[N-]`, the composite z-score in [1] was 1.88; in [2], 1.16; in assay [3], 0.414; in assay [4], 1; in assay [5], 0.547; in [6] it was -0.165. For the same molecule, the composite z-score is 0.376 with Lefty1; 0.824 in assay [8]; 0.933 in assay [10]; 1.73 in assay [15]; -0.156 in assay [16]; 0.109 in the assay with Torsin-1A (Homo sapiens) [17]. Also, the composite z-score with Torsin-1A (Homo sapiens) [18] was 0.286; in [19], -0.4. For the same molecule, the z-score in assay [7] was 1.08; in [9] it was -3.77 (inactive); in assay [11] it was -4.05 (inactive); in [12], 0.0249 (inactive); in assay [13], 1.77 (inactive); in assay [14], -0.741 (inactive).

As to `CCCCCCc1nc(-c2ccc(-c3ccc(Cl)c(Cl)c3)o2)c(C)c2c1[Si](C(C)C)(C(C)C)OC2`, the composite z-score was -0.0923 in [1]; -0.634 in assay [2]; -0.0899 in [3]; -0.086 in assay [4]; -0.0705 in [5]; -0.773 in assay [6]. Further, the composite z-score with Lefty1 is 0.268; in [8], -0.328; in assay [10] it was -0.412; in assay [15] it was 0.0199; in assay [16], -0.0933; with Torsin-1A (Homo sapiens) [17], -0.782. The composite z-score amounted to 0.0515 with Torsin-1A (Homo sapiens) [18] and 0.14 in assay [19]. Also, the z-score in [7] was -0.838; in assay [9] it was -2.67 (inactive); in [11] it was -5.66 (inactive); in assay [12], -1.17 (inactive); in assay [13], 0.236 (inactive); in assay [14], 0.246 (inactive).
